The values that follow come from PubChem BioAssay.

A short description of assay [1]: drug combination growth inhibition, ovarian cancer – cell-based, oncology-focused library, rucaparib conditional, profiling panel (AID 1508598;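 active means normalized viability below 100% at a tested concentration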). The note with it: patient-derived ovarian cancer cells, CellTiter-Glo viability, 144 h, stronger effect = lower value.
Assay [2] can be described thus: viability loss in pontine glioma line – cell-based, SU-DIPG-XXV, MIPE5.0, CellTiter-Glo, qHTS, dose response (AID 1347065; cut-off not given, nearly all actives have AC50 up to about 26 µM;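 further: cells exposed to compound for 48 hours before ATP readout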). To be noted: CellTiter-Glo ATP luminescence.
The nature of assay [3]: JHH-DIPG-1 glioma cell viability, MIPE5.0 library, CellTiter-Glo luminescence, qHTS (AID 1347067; cut-off not given, nearly all actives have AC50 up to about 26 µM;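 further: cells exposed to compound for 48 hours before readout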). To be noted: JHH-DIPG-1 glioma viability, CellTiter-Glo ATP luminescence.
Assay [4] can be described thus: growth inhibition of DIPG cells – cell-based, MIPE5.0 library, qHTS (AID 1347068; cut-off not given, nearly all actives have IC50 up to about 30 µM). The note with it: SU-DIPG-XXV viability.
Assay [5] is described as follows: viability loss with induced miR-34 in A549 – imaging, A549 dox-inducible miR-34, nuclei and caspase counts, primary screen (AID 1347080). The note with it: A549 miR-34 inducible, Hoechst nuclei count, 48 h.
A short description of assay [6]: compounds altering HSF1 focus formation in cells – imaging, Selleck Cancer Library (AID 1347162; in the data active means plate-normalised HSF1 focus index below about 0.46). To be noted: human cells, HSF1 nuclear foci imaging, at 10 µM; SSMD: measured here: HSF1 foci SSMD mean; cell count: measured here: cell number; plate-normalised HSF1 focus index: stronger effect = lower value.
Assay [7] can be described thus: MELAS cybrid and Rieske KO viability enhancers – cell-based, MELAS cybrids, Rieske KO mouse fibroblasts, CellTiter-Glo, primary screen (AID 1508586;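 active means mean z-score across replicates of 1.96 or higher in either the MELAS or the Rieske mutant cell line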;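 further: z relative to plate mean and SD of compound and empty wells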). The note with it: low glucose.
A short description of assay [8]: growth inhibition of DIPG cells – cell-based, MIPE4.0 library, CellTiter-Glo luminescence, qHTS (AID 1347066; cut-off not given, nearly all actives have AC50 up to about 30 µM;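 further: cells exposed to compound for 48 hours before readout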). The note with it: SU-DIPG-VI viability, CellTiter-Glo ATP luminescence.
A short description of assay [9]: blockers of cellular phospholipid synthesis – cell-based, LOPAC library, screen 4, primary screen (AID 1347384; call rule not given here). To be noted: animal cells, phospholipid biosynthesis inhibition screen; at 10 µM.
Where [10] appears, read: stronger effect = lower value, cell number ratio, induced over uninduced.
[11] abbreviates: measured here: relative caspase fold change +Dox/-Dox.
[12] abbreviates: measured here: total cells with miR-34 induction, stronger effect = lower value.
Where [13] appears, read: measured here: total cells without miR-34 induction.
The mark [14] stands for this setting: MELAS cybrid survival, CellTiter-Glo 48 h, stronger effect = higher value.
Setting [15] is: Rieske KO mouse fibroblast survival, CellTiter-Glo 72 h.

Each structure is given as a SMILES string. Where “and” joins values, the source holds several entries; their conditions need not be identical. Identical values can stand only once. Results filed as inconclusive are left out. Calls of active or inactive are those of the source.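 How the source made its calls, unless noted: active means compounds whose cell count with miR-34 switched on is under 0.7 times the count with it off; inactive means the rest.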

As to `COc1cc2c(N3CCN(C(=O)Nc4ccc(OC(C)C)cc4)CC3)ncnc2cc1OCCCN1CCCCC1`, the viability was 115% (inactive) in assay [1] (at 0.0781 µM, OCI-P5x cells, with rucaparib 20 µM, 100% = cells with rucaparib alone); 94.2% (active) in assay [1] (at 0.0781 µM, OCI-P5x cells, without rucaparib); 119% (inactive) in assay [1] (at 0.313 µM, OCI-C5x cells, with rucaparib 10 µM, 100% = cells with rucaparib alone); 113% (inactive) in assay [1] (at 0.313 µM, OCI-C5x cells, without rucaparib); 146% (inactive) in assay [1] (at 0.313 µM, OCI-P5x cells, with rucaparib 20 µM, 100% = cells with rucaparib alone); 90.4% (active) in [1] (at 0.313 µM, OCI-P5x cells, without rucaparib). Moreover, the viability in assay [1] (at 1.25 µM, OCI-C5x cells, with rucaparib 10 µM, 100% = cells with rucaparib alone) was 123% (inactive); in [1] (at 1.25 µM, OCI-C5x cells, without rucaparib), 117% (inactive); in assay [1] (at 1.25 µM, OCI-P5x cells, with rucaparib 20 µM, 100% = cells with rucaparib alone), 105% (inactive); in assay [1] (at 1.25 µM, OCI-P5x cells, without rucaparib) it was 90% (active); in assay [1] (at 5 µM, OCI-C5x cells, with rucaparib 10 µM, 100% = cells with rucaparib alone), 158% (inactive); in [1] (at 5 µM, OCI-C5x cells, without rucaparib) it was 138% (inactive). Besides, the viability in assay [1] (at 5 µM, OCI-P5x cells, with rucaparib 20 µM, 100% = cells with rucaparib alone) is 115% (inactive); in [1] (at 5 µM, OCI-P5x cells, without rucaparib), 86.2% (active).

As for `CNNCc1ccc(C(=O)NC(C)C)cc1`, the compound was classed as inactive in assay [2], in assay [3] and in [4]. The fold change in assay [5] (setting [10]) was 0.927 (inactive) and 0.93 (inactive) and 0.882 (inactive); in assay [5] (setting [11]), 0.658 and 1.32 and 1.82. Also, the cell count in assay [5] (setting [12]) is 8930 and 9660 and 9580; in [5] (setting [13]) it was 9640 and 10400 and 10900; in assay [6] it was 7850. This compound also displayed an SSMD in assay [6] of 2.76. Also, the plate-normalised HSF1 focus index in assay [6] was 1.17 (inactive). In addition, the z-score in [7] (setting [14]) was -0.384 (inactive) and 0.576 (inactive); in assay [7] (setting [15]), -1.08 and 0.362.

On to `Cc1ccsc1C(=CCCN1CCC[C@@H](C(=O)O)C1)c1sccc1C`, for which the call in assay [2], in [3] and in assay [4] was inactive.

Turning to `CC(N)C12CC3CC(CC(C3)C1)C2` (stereo not given), the compound was classed as inactive in [2], in assay [8] and in assay [4].

As to `Nc1ncnc2c1ncn2[C@@H]1O[C@H](CO)[C@@H](O)[C@H]1O`, the compound was called inactive in assay [2], in [8] and in [4]. Further, the fold change in assay [5] (setting [10]) was 0.803 (inactive); in assay [5] (setting [11]), 0.527. The cell count in [5] (setting [12]) amounted to 10400; in assay [5] (setting [13]), 12900.

In the case of `CC(=O)O[C@]1(C(C)=O)CC[C@H]2[C@@H]3C=C(Cl)C4=CC(=O)[C@@H]5C[C@@H]5[C@]4(C)[C@H]3CC[C@@]21C`, the AC50 in [2] was 33.2 µM (active). Moreover, the result in assay [8], in [4] and in assay [9] was inactive. The fold change in assay [5] (setting [10]) was 0.956 (inactive) and 0.85 (inactive); in assay [5] (setting [11]), 1.52 and 2.1. Besides, the cell count in assay [5] (setting [12]) is 8890 and 7970; in assay [5] (setting [13]) it was 9300 and 9380. Also, the z-score was -0.4 (inactive) in assay [7] (setting [14]) and -0.158 in assay [7] (setting [15]).

With `COc1cc(OC)c(C(=O)CCCN2CCCC2)c(OC)c1`, the call in assay [2], in assay [8] and in assay [4] was inactive. Moreover, the fold change is 0.858 (inactive) and 0.948 (inactive) and 0.902 (inactive) in [5] (setting [10]); 1.32 and 1.94 and 0.958 in [5] (setting [11]). Further, the cell count in [5] (setting [12]) was 8900 and 10500 and 8390; in [5] (setting [13]), 10400 and 11000 and 9300. Moreover, the z-score is -0.379 (inactive) and 0.339 (inactive) in assay [7] (setting [14]); -0.346 and 0.199 in assay [7] (setting [15]).

Turning to `CCOC(=O)[C@H](CCc1ccccc1)N[C@@H](C)C(=O)N1CCC[C@H]1C(=O)O`, the outcome in assay [2], in assay [8] and in assay [3] was inactive. Moreover, the fold change is 0.896 (inactive) and 0.877 (inactive) and 0.886 (inactive) in assay [5] (setting [10]); 0.827 and 3.26 and 1.44 in assay [5] (setting [11]). Besides, the cell count in assay [5] (setting [12]) was 8260 and 11300 and 10300; in assay [5] (setting [13]), 9220 and 12900 and 11600. Also, the z-score in [7] (setting [14]) is -1.03 (inactive) and -0.334 (inactive); in assay [7] (setting [15]), -0.133 and -0.361.

For `Cn1c(=O)c2c(ncn2C)n(C)c1=O`, the compound was called inactive in [2], in assay [8], in [3] and in assay [9]. Moreover, the fold change in assay [5] (setting [10]) was 0.965 (inactive) and 0.863 (inactive); in [5] (setting [11]), 1.02 and 1.01. For the same compound, the cell count in [5] (setting [12]) was 9770 and 10600; in assay [5] (setting [13]), 10100 and 12300. Further, the z-score in assay [7] (setting [14]) is 0.603 (inactive); in assay [7] (setting [15]), -0.496.

As to `O=C(O)/C=C/c1ccc(Cn2ccnc2)cc1`, the result in [2], in assay [8] and in assay [4] was inactive. For the same compound, the z-score is -1.23 (inactive) and 0.348 (inactive) in assay [7] (setting [14]); 0.0439 and 0.14 in assay [7] (setting [15]).

For the compound `Cn1c(NCCN(CCO)CCCc2ccc([N+](=O)[O-])cc2)cc(=O)n(C)c1=O`, the call in assay [2], in assay [3] and in assay [4] was inactive. Further, the fold change in assay [5] (setting [10]) is 0.987 (inactive) and 0.875 (inactive); in assay [5] (setting [11]) it was 1.91 and 1.23. Moreover, the cell count in assay [5] (setting [12]) was 8810 and 9410; in assay [5] (setting [13]) it was 8920 and 10800. Also, the z-score in assay [7] (setting [14]) was 0.423 (inactive) and 0.101 (inactive); in [7] (setting [15]) it was 0.302 and -0.676.

On to `Oc1ccc(OCc2ccccc2)cc1`, for which the compound was called inactive in [2], in assay [8] and in assay [3]. Moreover, the fold change in [5] (setting [10]) is 0.78 (inactive) and 0.903 (inactive); in assay [5] (setting [11]), 1.95 and 0.958. The cell count was 2470 and 5720 in assay [5] (setting [12]); 3170 and 6340 in assay [5] (setting [13]). Further, the z-score in assay [7] (setting [14]) was -0.263 (inactive) and 1.74 (inactive); in assay [7] (setting [15]) it was 0.599 and -0.357.
